# Measured values published in PubChem BioAssay (NCI).
# Compounds without any hit were thinned out: in the full panel of roughly 83,000, 20% have a hit.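 Cells were grown in 96-well plates and exposed to the test compound at a single concentration for 48 hours; results are reported as percent growth, with values below 10 considered active.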 Unmarked numbers belong to inactive results. Activity calls are given as the source filed them.
# System: M14 melanoma
# Test: NCI-60 one-dose screen, 48 h (100 = growth as untreated, 0 = no growth, -100 = all killed)
# Conditions: 10 µM unless noted
row,Structure (SMILES),growth
1,O=C(c1ccccc1)c1ccc2nc(-c3ccc(F)cc3)[nH]c2c1,54.4%
2,CC1(C)CC[C@]2(C(=O)O)CC[C@]3(C)C(=CCC4[C@@]5(C)C[C@@H](O)[C@@H]6OC(c7ccc(F)cc7)OC[C@@]6(C)C5CC[C@]43C)C2C1 (stereo partly drawn),40.4%
3,N/C(=N\c1nc2ccccc2s1)NC(=O)Nc1ccc(Cl)cc1Cl,-53.6% (active)
4,CCCCSc1nc(Nc2ccc(S(N)(=O)=O)cc2)c(C#N)c(-c2cc(OC)c(OC)c(OC)c2)n1,33.3%
5,O=C(COc1ccc2c(c1)CCCC(=O)N2)NCc1ccccc1,83%
6,Nc1nc(-c2ccccc2)c(N=Nc2ccc([N+](=O)[O-])cc2Cl)s1,92.9%
7,CC1(C)CC[C@]2(C(=O)O)CC[C@]3(C)C(=CCC4[C@@]5(C)C[C@@H](O)[C@@H]6OC(c7cccc(Br)c7)OC[C@@]6(C)C5CC[C@]43C)C2C1 (stereo partly drawn),53.2%
8,C#CCOc1ccc(/C=N/Nc2nc(-c3cc4cc(OC)ccc4oc3=O)cs2)cc1OC,42.2%
9,N#Cc1c(NCc2ccccc2)n[nH]c1Nc1ccccc1,41.1%
10,COc1cc2oc(-c3cccc(C(=O)Nc4ccc(Cl)cc4)c3)cc(=O)c2c(OCC(=O)N[C@@H](Cc2ccccc2)C(=O)O)c1OC,109%
11,Cn1cc(-c2cc3nc(-c4c[nH]c5ccc(Cl)cc45)cc(N)n3n2)c2ccccc21,-89.6% (active)
12,C#C[C@]1(O)CC[C@H]2[C@@H]3CC=C4c5sc(-c6ccc([N+](=O)[O-])cc6)nc5CC[C@]4(C)[C@H]3CC[C@@]21C,-53.7% (active)
13,O=C(CSc1nc2ccccc2c(=O)[nH]1)NCCN1CCCCC1,94.4%
14,C#CCOc1cc(N(CC)CC)ccc1C(C(=O)NC(C)(C)C)N(C(=O)C1CCc2cc(F)ccc2O1)c1ccc(F)c(Cl)c1 (stereo not drawn),63.3%
15,O=c1oc2ccccc2cc1-c1csc(N2N=C(c3ccccc3)CC2c2ccc(N3CCOCC3)cc2)n1 (stereo not drawn),103%
16,Cn1cc(-c2cc(N)n3nc(-c4cn(C)c5ncccc45)cc3n2)c2cccnc21,93.1%
17,COc1ccc(-c2ccnc(SCc3cc4cc(OC)ccc4[nH]c3=O)n2)cc1,19.8%
18,CCOc1ccc(-c2c(C#N)c(-c3ccc(Cl)cc3)nc3n[nH]c(-c4ccc(Cl)cc4)c23)cc1OC,60%
19,CN(C)c1ccnc(NCCCSC(c2ccccc2)(c2ccccc2)c2ccccc2)c1,-70.8% (active)

row,Structure (SMILES),growth
1,O=C(Cn1c(/C=C/c2ccccc2)nc2ccccc2c1=O)Nc1ccccc1,102%
2,O=C(O)c1cccc(-c2ccc(/C=N/NC(=O)c3[nH]c4ccc(Br)cc4c3-c3ccccc3)s2)c1,47.9%
3,C#CCOc1cc(N(CC)CC)ccc1C(C(=O)NC(C)(C)C)N(C(=O)C1CCc2cc(F)ccc2O1)c1cc(C)cc(C)c1 (stereo not drawn),39.9%
4,COc1cc2c(c(OC)c1OC)C(=O)CC(c1cccc(NC(=O)c3cc(NC(=O)[C@@H](N)CO)ccc3C)c1)O2 (stereo partly drawn),119%
5,C#CCOc1ccc(/C=N/Nc2nc(-c3ccc(F)cc3)cs2)cc1OC,61.3%
6,Cc1cc2c(cc1Cl)C(=O)/C(=C/c1ccc(F)cc1)O2,96.8%
7,Cn1cc(-c2cc3nc(-c4cn(C)c5ncccc45)cc(N)n3n2)c2cc(Cl)ccc21,-90.8% (active)
8,COc1ccc2[nH]cc(-c3cc(N)n4nc(-c5cn(C)c6ccccc56)cc4n3)c2c1,-91.1% (active)
9,COc1ccc(Cc2nn(CC(=O)N/N=C/c3ccc(F)cc3)c(=O)c3c(C)noc23)cc1,50.8%
10,Cc1ccc(NCC(=O)Cn2cc(COc3ccc(C=Nc4cnc5ccccc5c4)cc3)nn2)cc1,105%
11,Cc1cccc(NC(=O)CN2CCN(c3ncnc4c3cnn4-c3ccccc3)CC2)c1,94.4%
12,Cn1cc(-c2nc(N)nnc2-c2c[nH]c3ccc(F)cc23)c2cc(Br)cnc21,-9.79% (active)
13,COc1ccc2[nH]cc(-c3nnc(N)nc3-c3cn(C)c4ncc(Br)cc34)c2c1,105%
14,COc1ccc(NC(=O)[C@H](C)N)cc1C(=O)Nc1cccc(C2CC(=O)c3c(cc(OC)c(OC)c3OC)O2)c1 (stereo partly drawn),110%
15,CC1(C)CC[C@]2(C(=O)O)CC[C@]3(C)C(=CCC4[C@@]5(C)C[C@@H](O)[C@@H]6OC(c7ccco7)OC[C@@]6(C)C5CC[C@]43C)C2C1 (stereo partly drawn),23.3%
16,COc1ccc2c(c1)c(/C=N/Nc1ccc3ccccc3n1)cn2C,-6.98% (active)
17,Cc1ccc(S(=O)(=O)c2nc(S(=O)(=O)c3ccc(C)cc3)c(N3CCN(C)CC3)s2)cc1,74%
18,COc1cc2c(c(OC)c1OC)C(=O)CC(c1cccc(NC(=O)c3cc(NC(=O)[C@H](C)N)ccc3Cl)c1)O2 (stereo partly drawn),44.3%
19,Cc1ccc(C(=O)C(c2c[nH]c3ccccc23)c2c[nH]c3ccccc23)cc1,33.9%
